Screens: PubChem, National Center for Advancing Translational Sciences (NCATS)
The list is not random: actives were taken first. Their share in the collection is about 8%.
MARV entry inh = Marburg virus entry inhibition; AID 720532; Potency, µM (highest dose often 49.2 µM), for the others: top-dose activity change, negative = inhibition, most hits filed as inhibitors; Marburg virus pseudotype entry/binding inhibition, cell-based; actives 6.5% (n = 18,000)
LASV entry inh = inhibitors of Lassa virus binding or entry into cells; Lassa virus pseudotyped entry inhibition, cell-based qHTS; Potency, µM (titrated, usually from 49.2 µM), for the others: top-dose activity change, negative = inhibition, hits mostly inhibitors; actives 4.1% (n = 18,000); AID 720533
The depositor's hits bear a star; ? = inconclusive; / = not tested or not shown; ! = not confirmed by another sample; [ ] = dose if it differs, or a comment. Calls follow the shape of the full dose curve; tested in HEK293 cells. % is scaled to controls: 0 for no effect and ±100 for the full control effect; potency is read from the fitted curve at half-maximal effect.

SMILES	MARV entry inh	LASV entry inh
COC1=C(C(=O)c2ccccc2)C(=O)[C@@]2(CC=C(C)C)CC(C#N)C[C@@]1(CC=C(C)C)C2=O (stereo not given in full)	-16%[8.59 µM]	?
C=CCN=C1N[C@H](c2ccc(Br)cc2)C(C(=O)OC)=C(C)N1Cc1ccccc1	1%[8.59 µM]	-5%[8.59 µM]
COc1cc([C@@H](NC(=O)C(F)(F)F)C2CCCCC=C2c2ccccc2)cc(OC)c1OC (stereo not given in full)	10%[8.59 µM]	?
C[C@@H]1CC[C@H]2[C@@H](C)C(=O)O[C@@H]3O[C@@]4(C)CC[C@@H]1[C@]32OO4	1.8µM*	2.2µM*
OCCN1CCN(CC/C=C2/c3ccccc3Sc3ccc(Cl)cc32)CC1	?	-28%[17.8 µM]
C[C@H](CO)NS(=O)(=O)c1cc(Cl)ccc1F	19%	9%
COC1=CC(=O)C=C(OC)C1=O	7.1µM*	10µM*
COC(=O)CC1C(C)(C)C(OC(C)=O)C2[C@H](OC(C)=O)[C@]34O[C@]2(O)[C@]1(C)C3CC[C@]1(C)C4=CC(=O)OC1c1ccoc1 (stereo not given in full)	7.9µM*	?
COc1ccc(-c2nn3ncccc3c2-c2ccnc(Nc3ccc4c(c3)OCCO4)n2)cc1	7.1µM*	?
O=C1c2ccccc2C(=O)c2c(O)ccc(O)c21	-2%	2%
O=C(Nc1cc(C(F)(F)F)cc(C(F)(F)F)c1)c1cc(Cl)ccc1O	1µM*	1.1µM*
O=C(OCc1cn([C@@H]2CN(C(=O)c3cccs3)[C@@H](c3ccc(Cl)cc3)C[C@@H]2O)nn1)c1ccccc1	-8%	4%
O=C1NC(=O)c2cc(Nc3ccccc3)c(Nc3ccccc3)cc21	?	11µM*
O=C1N=c2ccc(N=Cc3c(O)[nH]c4ccccc34)cc2=N1	16%	12%
COc1c(C(N)=O)cc(-c2ccc(Cl)cc2)cc1-c1ccc(S(N)(=O)=O)cc1	-50%	?
C[C@H]1N[S+](=O)([O-])c2ccc(Br)cc2O[C@@H]1c1ccccc1	8%	16%
C(#C[C@@H]1C=C[C@H]2OC(c3ccccc3)OC[C@H]2O1)c1ccccc1 (stereo not given in full)	15%[8.59 µM]	2%[8.59 µM]
CCCNC(=O)OC[C@H]1O[C@H](CCON=C(C)CCN2CCCCc3nc(C)c(C)cc32)C=C[C@H]1Oc1ccc(OC)cc1	-26%[8.59 µM]	-22%[8.59 µM]
N#Cc1ccc2c(c1)N(CCCN1CCC(O)CC1)c1ccccc1S2	20µM*	-9%
C=CCN1c2ccccc2[C@]23CCC(=O)N(CCCOC(C)C)C2=NC(C(=O)OC)=C(C(=O)OC)[C@H]13	-10%[8.59 µM]	-1%[8.59 µM]
CN1CCN(C2=Nc3ccccc3Sc3ccc(Cl)cc32)CC1	25µM*	?
Cc1cccc2c(N=Nc3ccc(S(N)(=O)=O)cc3)c(O)[nH]c12	-15%	58%
CCCCC/C=C\C/C=C\C/C=C\C/C=C\CCCC(=O)NCCO	9%	3%
Clc1ccc(-c2nn3ncccc3c2-c2ccnc(Nc3ccccc3)n2)cc1	6.3µM*	/
CCOC(=O)N1CCC(=C2c3ccc(Cl)cc3CCc3cccnc32)CC1	-17%	32µM*!
SMILES	MARV entry inh	LASV entry inh
C[C@]12CC[C@@H]3c4ccc(O)cc4CC[C@H]3[C@@H]1CCC2=O	16%	32µM*!
CN[C@@]1(c2ccccc2Cl)CCCCC1=O	-13%	-13%
CC1(C)CC[C@]2(C(=O)O)CC[C@]3(C)C(=CCC4[C@@]5(C)CC[C@H](O)C(C)(C)[C@@H]5CC[C@]43C)C2C1 (stereo not given in full)	-17%	?
O=C(C=Cc1ccccc1)Nc1cccc(C(=O)N2CCCC2)c1	42%	38%
COc1ccc(C2/C=C\CC(OCc3ccccc3)CC(=O)N2Cc2cccc(F)c2)cc1 (stereo not given)	-20%	?
C[C@@H]1[C@@H](c2ccccc2)Oc2c(Cl)cccc2S(=O)(=O)N1Cc1ccc(F)cc1	?	7%
Cc1cc(C(C)(C)CC(C)(C)C)ccc1OCCOCC[N+](C)(C)Cc1ccccc1	11µM*	?
C[C@H]1C[C@@H](C)O[C@@]2(C1)C(=O)N(Cc1ccc(F)cc1)c1ccccc12	28%[8.59 µM]	16%[8.59 µM]
COc1ccccc1CNc1ncncc1-c1ccccc1CN(C)C	?	-22%
CN(CCc1ccc(Cl)c(Cl)c1)C[C@@H](O)COc1ccc(NS(C)(=O)=O)cc1	14µM*	-21%
CC(=O)OCC(=O)[C@@]1(O)CC[C@H]2[C@@H]3CCC4=CC(=O)CC[C@]4(C)C3=CC[C@@]21C	2%	-10%
CC(C)(C)c1cc(O)ccc1O	13µM*!	14µM*!
CCCCC/C=C\C/C=C\C/C=C\C/C=C\CCCC(=O)Nc1ccc(O)cc1	?	32µM*
O=S1(=O)C=CCN1Cc1ccc(F)cc1	-5%	-27%
CC(=O)OC[C@H]1O[C@H](CC=NO[C@H](C)CN2CCCCc3nc(C)c(C)cc32)C=C[C@@H]1OC(C)=O	-21%[8.59 µM]	-17%[8.59 µM]
O=C(Nc1cccc(N2CCC(NCc3cnn(-c4cccc(F)c4)c3)CC2)c1)c1ccncc1	2.5µM*	7%
CCC(=O)OC1CCC2C3CCc4cc(O)ccc4C3CC[C@]12C (stereo not given in full)	0.001µM*	158µM*
COc1cc(CC(=O)OCC2=C[C@H]3[C@@H]4C(C)(C)[C@]4(OC(C)=O)[C@H](OC(=O)Cc4ccccc4)[C@@H](C)[C@]3(O)[C@@H]3C=C(C)C(=O)[C@@]3(O)C2)ccc1O	?	13µM*
Cc1cccc([C@H]2[C@@H]3C=CCC[C@@]3(C)C(=O)N2Cc2ccccc2)c1	-25%	7%
CCn1c(-c2nonc2N)nc2cncc(C(=O)N3CCNCC3)c21	5%	-55%
COC(=O)[C@@]1(C=C2c3ccc(F)cc3[C@@H](OC)[C@@H]2C)[C@@H]2C=CC[C@@H]21	?	8%[8.59 µM]
C=CCN1C(=O)[C@@]2(CC(C)=C[C@@H](COc3ccccc3)O2)c2ccccc21	2%[8.59 µM]	7%[8.59 µM]
O=C(C=Cc1ccccc1)Nc1cccc(C(=O)NCCCc2ccccc2)c1	30%	49%
Cc1ccc(-c2c(C)cc3oc(=O)cc(-c4ccccc4)c3c2C)cc1	-17%	?
COC(=O)C1(C(=O)OC)CC(CO)C(=O)[C@@H]1c1ccccc1 (stereo not given in full)	-8%[8.59 µM]	3%[8.59 µM]
SMILES	MARV entry inh	LASV entry inh
C[C@H]1[C@@H](C(=O)N2CCCC2)CC(=O)C(=NOCc2ccccc2)C[C@H]1c1ccccc1	0%[8.59 µM]	/
COc1ccc2c(c1)[C@@H](NC(=O)C(F)(F)F)C1CCCCC21c1ccccc1 (stereo not given in full)	-4%[8.59 µM]	5%[8.59 µM]
O=C(/C=C/C#Cc1cccc(NS(=O)(=O)c2ccccc2)c1)NO	?	10µM*
C=C(C#Cc1ccc(OC)cc1)CCN1C=C(C(=O)OCC)C(c2ccccc2)NC1=O (stereo not given)	6%[8.59 µM]	32%[8.59 µM]
N=C(N)N1Cc2ccccc2C(O)C1 (stereo not given)	13%	0%
C[C@H](CO)NS(=O)(=O)c1cccc(Cl)c1F	19%	14%
COCC=CC1=CC2=CC(=O)C(C)(OC(=O)c3cnc4ccccc4n3)C(=O)C2=CN1CC1CC1 (stereo not given)	58%[8.59 µM]	13%[8.59 µM]
CSc1ccccc1C(=O)NCC1Cc2cc(F)cc(-c3cnccn3)c2O1 (stereo not given)	-5%	-10%
Cc1cnc(-n2ncc(C(=O)NCCCc3ccncc3)c2C)nc1-c1ccc(F)cc1	20µM*	-12%
CC(=O)OC[C@H]1O[C@H](CC=NO[C@@H](C)CN2CCCc3nc(C)c(C)cc32)C=C[C@@H]1OC(C)=O	9%[8.59 µM]	-2%[8.59 µM]
C=CCN1C(=O)CC[C@@]23C1=NC(C(=O)OC)=C(C(=O)OC)[C@@H]2N(C)c1ccccc13	14%[8.59 µM]	14%[8.59 µM]
COc1cc2c(cc1OC)[C@@H]1O[C@](c3ccsc3)(C2)Oc2c1c(=O)oc1ccc(F)cc21	28%[8.59 µM]	11%[8.59 µM]
CCC[C@@]1(CCc2ccccc2)CC(O)=C([C@H](CC)c2cccc(NS(=O)(=O)c3ccc(C(F)(F)F)cn3)c2)C(=O)O1	-28%	-3%
CC(C)=CCCC(C)=CCON=C1C[C@@H](O)[C@@H](O)[C@@H]2[C@H]3C(=O)N(c4ccc(F)cc4F)C(=O)[C@@H]3CC[C@H]12	?	8%[8.59 µM]
C[C@@H]([C@H](O)c1ccccc1)N(C)C	33%	4%
Cc1[nH]c(/C=C2/C(=O)Nc3ccc(S(=O)(=O)Cc4c(Cl)cccc4Cl)cc32)c(C)c1C(=O)N1CCCC1CN1CCCC1 (stereo not given)	14µM*	-4%
O=C(NCC1Cc2cccc(-c3cnccn3)c2O1)c1ccc(F)c(Cl)c1 (stereo not given)	11µM*	2%
